Experimental data from the supplement of paper PMC7156485.

Each compound was assayed on TDF (assay: H1.0 immunofluorescence intensity relative to DMSO (% of DMSO); higher = stronger H1.0 induction, active = 120 or more). Settings: concentration: 10 µM; 24 h.
How it was run: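 After 24 h at 37 °C with compounds at 10 µM, in triplicate, HCC1569 and TDF cells were fixed with 3.7% formaldehyde. Immunostaining used a rabbit anti-H1.0 antibody and an AlexaFluor 647 secondary, with DAPI, and six fields per well were imaged at ×10. H1.0 nuclear intensity or cell number is presented as percent of the plate control, from the median of replicates, with HCC1569 values smoothed for positional effects.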
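Note: TDF is a line of transformed human dermal fibroblasts of mesenchymal origin.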

Compound | H1.0 immunofluorescence intensity
COc1cc(Oc2ccnc3cc(OC)c(OC)cc23)ccc1NC(=O)NC(C)c1nccs1 (stereo unspecified) | 99.9 (inactive)
Cc1ccccc1C(OCCN(C)C)c1ccccc1.Cl (stereo unspecified) [Orphenadrine hydrochloride] | 96.6 (inactive)
CCCCCC(O)C=CC1C(O)CC(O)C1CC=CCCCC(=O)O (stereo unspecified) [Dinoprost] | 93.2 (inactive)
CC(=O)O.NC(N)=NN=Cc1c(Cl)cccc1Cl [Guanabenz acetate] | 106 (inactive)
COc1cc2nc(N3CCN(C(=O)C4CCCO4)CC3)nc(N)c2cc1OC (stereo unspecified) [Terazosin] | 93.9 (inactive)
C=C(C)C1CC=C(C(=O)O)CC1 (single isomer, unassigned; (-)) [(-)-Perillic acid] | 95.9 (inactive)
CCCCCCCCCCCCCCCCOCC(COCC(F)(F)F)OP(=O)([O-])OC.[Li+] (stereo unspecified) | 99.5 (inactive)
COC(=O)C1=C(C)NC(C)=C(C(=O)OC)C1c1ccccc1[N+](=O)[O-] [Nifedipine] | 94.7 (inactive)
N#CCNC(=O)c1ccc(-c2ccnc(Nc3ccc(N4CCOCC4)cc3)n2)cc1 | 132 (active)
CN(C)CCC(CSc1ccccc1)Nc1ccc(S(=O)(=O)NC(=O)c2ccc(N3CCN(Cc4ccccc4-c4ccc(Cl)cc4)CC3)cc2)cc1[N+](=O)[O-] (stereo unspecified) | 110 (inactive)
CC1(C)SC2C(NC(=O)COc3ccccc3)C(=O)N2C1C(=O)[O-] (stereo unspecified) [Pencillin V] | 87.4 (inactive)
